In the library only some 19% were active in any assay of this set; here they are far more common.
Pf growth 96h: P. falciparum growth inhibition at 96 hours | AID 504834 | Potency, µM (titrated, usually from 28.7 µM), without a hit: at the top dose activity change, negative = inhibition, usual class: inhibitors | 6.9% of 320,000 active | P. falciparum luciferase reporter growth, 96 h; note: potency is the fitted concentration of half-maximal effect; % is set by controls: 0 for no effect and ±100 for the full control effect
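Infected RBCs, 2% Hct / 0.05% parasitemia final; luciferase-reporter P. falciparum; cpd 96 h, 37 C, 5% CO2; luciferase detection reagent; luminescence.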
Shiga toxin inh: Shiga toxin inhibition; AID 2315; Vero cells, Shiga toxin protein synthesis inhibition reporter; 9.2% of 290,000 active; inhibition, % at 38.7 µM; in the data active = inhibition mostly above about 28%, no sharp cut-off; inactive = mostly below about 43%; note: 0% is about no effect
Pf growth 48h: inhibits P. falciparum growth in the first generation, 48 h; AID 504832; P. falciparum luciferase growth in erythrocytes, 48 h; 5.9% of 310,000 active; Potency, µM (series often up to 28.7 µM), for the others: at the top dose activity change, negative = inhibition, usual class: inhibitors; note: potency is the fitted concentration of half-maximal effect; % is set by controls: 0 for no effect and ±100 for the full control effect
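Firefly luciferase activity from engineered P. falciparum reports growth; inhibitors lower the luminescent signal. Cultures contained 2% hematocrit erythrocytes at 0.1% final parasitemia.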
MARV entry inh: blocks Marburg virus binding to or entry into cells; Potency, µM (doses to about 37.8 µM), without a hit: at the top dose activity change, negative = inhibition, hits mostly inhibitors; Marburg virus pseudotyped entry inhibition, cell reporter; 1.8% of 300,000 active; calls by dose curve; tested in HEK293 cells; note: potency is the fitted concentration of half-maximal effect; % is set by controls: 0 for no effect and ±100 for the full control effect
CHX counter: affects cycloheximide protein synthesis inhibition readout, counter-screen; cell reporter, cycloheximide protein synthesis inhibition counterscreen; max response, %; 12% of 300,000 active; AID 2314; in the data active = max response mostly above about 13%, no sharp cut-off; inactive = mostly below about 14%; note: read at 38.3 µM for the half of the compounds with a filed dose; 0% is about no effect
Lassa entry inh: blocks Lassa virus binding to or entry into cells; Lassa virus pseudotype entry inhibition, cell reporter; Potency, µM (top dose mostly 37.9 µM), for the others: top-dose activity change, negative = inhibition, most hits filed as inhibitors; 1.2% of 300,000 active; calls by dose curve; tested in HEK293 cells; note: potency is the fitted concentration of half-maximal effect; % is set by controls: 0 for no effect and ±100 for the full control effect; nearly all actives have a fitted effect of over 50% in size
An asterisk follows results filed as active; i = inactive; ? = inconclusive; nt = no result given; [ ] = remark or other dose. Unless noted, calls come from the whole dose curve; as a rule, active = well fitted inhibition curve with a large enough effect; inconclusive = small, poorly fitted or top-dose-only effect, or another doubt; inactive = no such curve, though single readings can be large or run the other way.

SMILES | Pf growth 96h | Shiga toxin inh | Pf growth 48h | MARV entry inh | CHX counter | Lassa entry inh
Cc1cc(C)cc(C(=O)NC(CC(N)=O)c2ccc(N3CCN(c4ccccn4)CC3)c([N+](=O)[O-])c2)c1 (centres undefined) | 56.6% | -9.6 | 39.5% | nt | -2.8 | nt
COc1ccc(/C=N/NC(=O)c2cccc(NC(=O)c3ccc(Cl)cc3)c2)c(OC)c1 | 18.3% | 31.1* | 8.7% | ? | 12.3 | -1.0%
O=C(COc1ccc(F)cc1)Nc1nccs1 | 108.9% | 50.8* | 121.5% | nt | 33.0* | nt
CNC(=O)Nc1ccc2snnc2c1 | 11.7µM* | 30.4 | nt | nt | 0.3 | nt
COc1ccc(C(C(=O)Nc2ccc3c(c2)OCO3)N(C)C(=O)Cc2c[nH]c3ccccc23)cc1 (centres undefined) | ? | -2.5 | ? | -12.6% | -1.7 | ?
Oc1c(Br)cc(/C=N/n2c(-c3ccccc3)n[nH]c2=S)cc1Br | ? | -5.4 | ? | ? | -2.1 | -9.9%
CC(C)C(C(=O)Nc1nccs1)c1ccc(Cl)cc1 (centres undefined) | 9.28µM* | -14.1 | ? | ? | -2.8 | -20.2%
O=C(Nc1ccccc1)c1cccc(N2CCCC2=O)c1 | ? | 40.5* | 183.2% | ? | 33.6* | ?
CN(c1ccc(C(=O)N2CCOCC2)cc1[N+](=O)[O-])C1CCCCC1 | 204.9% | 94.5* | 55.4% | 5.4% | 48.3* | 39.1%[14.3 µM]
COc1ccc(C(=O)N2CCCC(N3CCN(c4ccccc4OC)CC3)C2)c(OC)n1 (centres undefined) | -12.5% | -3.0 | -1.6% | nt | -3.0 | nt
Cc1ccc(N(Cc2ccccc2)C(=O)c2ccc(C)c(S(=O)(=O)N3CCOCC3)c2)cc1 | 2.08µM* | nt | 6.57µM* | nt | nt | nt
O=c1c2ccccc2nnn1CSc1ccccc1 | i | 91.7* | 233.6% | -13.1% | 45.0* | -29.5%
CCOc1ccc2nc(NC(=O)c3cccn(Cc4ccccc4)c3=O)sc2c1 | nt | nt | nt | nt | nt | 18.5%[46.1 µM]
O=C(/C=C(\O)c1ccccc1)C(=O)NNC(=O)c1ccccc1 | 3.1% | 51.9* | 55.6% | nt | 38.8* | nt
COc1cccc(C(=O)Nc2ccc(C(=O)O)cc2)c1 | ? | 21.5 | 23.0% | -11.0% | -1.1 | ?
Cc1ccccc1N(CC(=O)NCc1ccccc1)C(=O)CCC(=O)Nc1nccs1 | -6.3% | -3.4 | -19.8% | -2.1% | -4.0 | ?
O=C(CN1CCOCC1)Nc1c2c(nc3ccccc13)N(Cc1ccccc1)CC2 | -13.5% | -16.1 | ? | 18.2% | -0.6 | -9.7%
O=C(Nc1nc(-c2cccs2)cs1)c1cc2ccccc2oc1=O | 59.1% | 8.5 | 68.6% | 0.0% | 1.4 | nt
O=C(NCc1ccccn1)C(=O)Nc1ccccc1 | 10.8% | 67.3* | 106.4% | ? | 23.3* | 19.9%[46.1 µM]
Cc1ccccc1NC(=O)CSc1nnc(NC(=O)c2ccco2)s1 | 2.7% | 0.4 | 24.1% | 3.8% | -2.3 | ?
O=C(Nc1ccc([N+](=O)[O-])cc1NC(=O)c1ccccc1)c1ccccc1 | nt | nt | nt | ? | nt | 6.9%[46.1 µM]
Oc1cc2ccccc2nc1-c1ccccc1Cl | ? | 11.1 | 7.38µM* | ? | -0.9 | ?
O=C(O)c1cccc(NC(=S)N/N=C/c2ccccc2OCc2cccc(Br)c2)c1 | ? | 5.7 | -5.8% | -10.5% | 8.3 | 3.4%
CCOC(=O)Cc1csc(NC(=O)Nc2cccs2)n1 | 86.1% | 48.4* | 18.9% | ? | 37.3* | 26.6%[46.1 µM]
CCOC(=O)C1CCN(C(=O)c2cccc(Cl)c2)CC1 | 7.38µM* | -6.5 | -8.2% | 23.6% | -1.8 | -4.8%
COC(=O)c1ccc(-c2n[nH]c(=O)c3ccccc23)cc1 | ? | -7.5 | 8.9% | ? | -2.1 | -25.6%
COc1cccc(C(=O)Nc2cccc(C(C)=O)c2)c1 | 220.2% | 18.3* | 205.9% | ? | 87.3* | ?
CN1/C(=C\C(=O)C[n+]2ccc3ccccc3c2)C(C)(C)c2ccccc21 | 1.04µM* | -24.7 | ? | ? | -2.7 | ?
COc1cccc(/C=N/N2CCN(C)CC2)c1 | 17.4% | 19.0 | -9.2% | -0.5% | 29.1* | -0.4%
